Consider 40 compounds from PubChem BioAssay (NCATS).

Records with an inconclusive call do not appear. Calls of active or inactive are those of the source. Calls come from the whole dose curve; as a rule, active = well fitted curve in the direction sought with a large enough effect; inconclusive = small, poorly fitted or top-dose-only effect, or another doubt; inactive = no such curve, though single readings can be large; an effect the other way counts as inactive or inconclusive.
Potency is the fitted concentration of half-maximal effect.

Chain of Rap guanine nucleotide exchange factor 3 (Homo sapiens) (O95398 whole entry, looked up): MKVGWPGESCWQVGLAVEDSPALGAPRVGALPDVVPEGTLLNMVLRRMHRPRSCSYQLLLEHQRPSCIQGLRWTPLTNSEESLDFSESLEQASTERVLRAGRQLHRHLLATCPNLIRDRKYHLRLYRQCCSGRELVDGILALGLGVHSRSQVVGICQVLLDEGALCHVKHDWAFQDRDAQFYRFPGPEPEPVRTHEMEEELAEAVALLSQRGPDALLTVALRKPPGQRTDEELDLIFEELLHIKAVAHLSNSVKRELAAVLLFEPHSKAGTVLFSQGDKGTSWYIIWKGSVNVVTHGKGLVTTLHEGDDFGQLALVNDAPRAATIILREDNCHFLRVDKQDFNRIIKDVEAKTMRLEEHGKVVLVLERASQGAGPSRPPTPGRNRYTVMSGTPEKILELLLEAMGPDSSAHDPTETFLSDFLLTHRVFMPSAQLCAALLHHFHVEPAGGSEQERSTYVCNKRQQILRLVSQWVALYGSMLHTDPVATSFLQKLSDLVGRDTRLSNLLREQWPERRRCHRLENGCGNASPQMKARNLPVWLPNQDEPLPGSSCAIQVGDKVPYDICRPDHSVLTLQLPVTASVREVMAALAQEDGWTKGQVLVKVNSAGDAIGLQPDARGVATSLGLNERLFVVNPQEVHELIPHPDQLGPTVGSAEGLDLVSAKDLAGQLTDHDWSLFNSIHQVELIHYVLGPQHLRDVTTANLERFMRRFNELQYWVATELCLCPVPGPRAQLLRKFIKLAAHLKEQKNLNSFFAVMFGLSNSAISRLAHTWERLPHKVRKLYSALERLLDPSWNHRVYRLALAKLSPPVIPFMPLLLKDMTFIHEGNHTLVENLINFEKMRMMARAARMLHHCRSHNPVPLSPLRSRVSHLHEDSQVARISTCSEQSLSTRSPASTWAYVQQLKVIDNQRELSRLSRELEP

In one assay the target is Rap guanine nucleotide exchange factor 3 (Homo sapiens) (UniProt O95398). The assay is described as follows: Confirmatory qHTS for antagonist of cAMP-regulated guanine nucleotide exchange factor 3 (EPAC1) (AID 1645880).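 For activity, negative = inhibition: plate controls were DMSO only for no effect and full effect of the ATA control for full effect.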 Note: nearly all actives have a fitted effect of over 55% in size. Particulars: EPAC1 Rap1B-BODIPY-GDP exchange, fluorescence; series mostly up to 115 µM; activity, negative = inhibition: at the top concentration. In a few lines:
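Released BODIPY-GDP fluoresces less than Rap1-bound BODIPY-GDP; the signal is followed at 480/540 nm at 5-min intervals over 30 min, after 5 min at room temperature. Reactions contain 100 nM EPAC1, 250 nM RAP1B-BODIPY-GDP and 50 uM GDP; results are normalized to ATA and DMSO.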
Consider `O=C(c1ccccc1)N1CCN(CCc2ccccn2)CC1`, for which the “activity, negative = inhibition” value is -24.8% (inactive).
Still for that read-out and setting: to `Cc1ccnc(NS(=O)(=O)c2ccc(NC(=O)Cc3c(F)cccc3Cl)cc2)n1` belongs -18.1% (inactive); to `CN1N=C(C(C)(C)C)CC1=O`, -20.9% (inactive).
With `COc1cc(/C=C2\SC(=S)N(NS(=O)(=O)c3ccc(C)cc3)C2=O)ccc1O`, the Potency was 22.4 µM (active).
`CCOc1ccc(/C(C)=N/NC(=O)C(OC)c2ccccc2)cc1` (stereo not given): the “activity, negative = inhibition” value was -25.9% (inactive).
Still for that read-out and setting: with `O=C(/C=C/c1ccc(Cl)cc1)Nc1nccs1` the figure was -18.3% (inactive); with `Cc1ccc(Cl)cc1NC(=O)c1ccccc1OCC(=O)Nc1ccc(Cl)cc1`, -29.1% (inactive).
Still for that read-out and setting: with `CCNC(=O)COc1ccc(/C=C2\COc3ccccc3C2=O)cc1OC` the figure was -16.8% (inactive); with `CCOC(=O)c1c(C)nc2sc(C(N)=O)c(N)c2c1-c1ccccc1`, -24.7% (inactive).
Turning to `O=C(O)c1ccccc1NS(=O)(=O)c1ccc(N/N=C/c2ccc(O)c(O)c2)c([N+](=O)[O-])c1`, the Potency is 8.91 µM (active).
For `Cc1ccc(NC(=O)c2ccc(Cl)c(S(=O)(=O)N3CCc4ccccc43)c2)nc1`, the “activity, negative = inhibition” value is -13.4% (inactive).
Regarding `COc1ccc(-c2onc3ccc(C(C)=O)cc23)cc1`, the “activity, negative = inhibition” value was 0.239% (inactive).
Same read-out and setting: to `COC(=O)c1cc2sccc2n1Cc1c(C)cc(C)cc1C` belongs -28.7% (inactive); to `CCOc1ccc(N2CC(c3nc4ccccc4n3Cc3cccc(Cl)c3)CC2=O)cc1` (stereo not given), -16% (inactive); to `Cc1cc(-c2ccc(Br)s2)nc(-n2cccc2)n1`, -19.3% (inactive).
Take `O=C(Nc1cccc(Cl)c1)N(Cc1nc2ccccc2c(=O)[nH]1)Cc1cccs1`: the “activity, negative = inhibition” value was -23.9% (inactive).
Consider `C/C(=N\N1C(=O)c2ccccc2NC1c1ccco1)c1ccccc1O` (stereo not given), for which the Potency was 75.7 µM (active).
Turning to `CCc1nnc(NS(=O)(=O)c2ccc(Nc3ccc([N+](=O)[O-])c4nonc34)cc2)s1`, the Potency was 42.6 µM (active).
The same measure, in the same setting: with `CCOC(=O)c1ccccc1-c1csc(NS(=O)(=O)c2ccc(Cl)cc2)n1` the figure was 31.6 µM (active).
As to `CC(OC(=O)CCN1C(=O)C2CC=CCC2C1=O)C(=O)Nc1cccc(C#N)c1` (stereo not given), the “activity, negative = inhibition” value was -7.82% (inactive).
Still for that read-out and setting: to `CC(C)c1ccc(NS(=O)(=O)c2cn(C)c(=O)n(C)c2=O)cc1` belongs -12.6% (inactive); to `CN(C)c1nc(Oc2ccc(=O)[nH]n2)nc(N2CCOCC2)n1`, -13.2% (inactive); to `Cc1ccc(NC(=O)c2ccc(Cl)cc2Cl)c(C(=O)c2ccccc2)c1`, -10.3% (inactive).
Same read-out and setting: with `CC(C)(CNC(=O)Cc1ccc(NS(=O)(=O)c2cccc(C(F)(F)F)c2)cc1)N1CCOCC1` the figure was -9.2% (inactive).
On to `C#CCOCCOCCOCCNc1nc(N2CCN(C(=O)[C@H](Cc3cc4ccccc4[nH]3)n3cc([C@@H](N)Cc4ccc(O)cc4)nn3)CC2)nc(N2CCN(C(=O)[C@H](Cc3cc4ccccc4[nH]3)n3cc([C@@H](N)CC(C)C)nn3)CC2)n1`, for which the Potency is 44.7 µM (active).
`O=c1[nH]c([N+](=O)[O-])nn1C(c1ccccc1)c1ccccc1`: the “activity, negative = inhibition” value was -27.4% (inactive).
The same measure, in the same setting: with `COc1cc(CNn2cnnc2)ccc1OCC(=O)NC(C)(C)C` the figure was -21.9% (inactive); with `CC(=O)Nc1ccc(NS(=O)(=O)c2cn(C)c(=O)n(C)c2=O)cc1`, -2.59% (inactive); with `CCc1noc(C)c1C(=O)N1CCCSC1=Nc1ccccc1C(C)C`, -21.1% (inactive).
On the same count and under the same terms, to `COc1cccc(C(=O)C2=NN(C(C)=O)CC2c2ccco2)c1` (stereo not given) belongs -18.3% (inactive); to `COC(=O)c1c(SC)nc2ccccc2c1OCc1ccc(Br)cc1`, -24.4% (inactive).
In the case of `CC(=Cc1ccccc1)C=C1SC(=S)N(CCCC(=O)Nc2ccc(C(=O)O)c(O)c2)C1=O`, the Potency is 37.9 µM (active).
On to `CC(C)CC1C(=O)N(Cc2cn(CCC3OCCO3)nn2)CCS(=O)(=O)N1Cc1ccc(-c2ccc(F)cc2)cc1` (stereo not given), for which the “activity, negative = inhibition” value is -32.4% (inactive).
Still for that read-out and setting: with `CCc1cc2c(-c3ccccc3)cc(=O)oc2cc1OCC(=O)NCC1CCC(C(=O)O)CC1` (stereo not given) the figure was -28.2% (inactive); with `Cc1ccc(N2C(=O)c3ccccc3C2C(=O)c2ccc(O)cc2O)cc1` (stereo not given), -57.1% (inactive); with `CCc1ccc(NC(=O)CSc2nnc(Cc3cccn3C)n2-c2ccc(OC)cc2)cc1`, -28.4% (inactive).
For the compound `CCc1ccc2c(c1)C(NC(C)=O)C(=O)N2CCN1CCOCC1` (stereo not given), the Potency is 19 µM (active).
For `NC(=O)COC(=O)c1ccc(Cl)c(S(=O)(=O)N(Cc2ccccc2)c2ccc(Cl)cc2)c1`, the “activity, negative = inhibition” value is -22.7% (inactive).
Same read-out and setting: with `COc1ccc(-c2nn(-c3ccccc3)cc2/C=N/n2cnnc2)cc1OC` the figure was -14.1% (inactive).
On to `C=CCOc1ccc(/C=C2\SC(=S)N(C(C(=O)O)c3ccccc3)C2=O)cc1` (stereo not given), for which the Potency is 31.6 µM (active).

The next assay shares this target. As to the kind of experiment: Confirmatory qHTS for agonist of cAMP-regulated guanine nucleotide exchange factor 3 (EPAC1) (AID 1645881).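 For activation: EPAC1 catalysed release of BODIPY-GDP from Rap1B seen as fluorescence loss; 100% = effect of cAMP agonist control.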 Note: nearly all actives have a fitted effect of over 75% in size. Particulars: EPAC1 Rap1B BODIPY-GDP exchange fluorescence; series mostly up to 154 µM; activation: at the top concentration. (Quantitative high-throughput screening tests each substance at several concentrations.)
In the case of `O=C(c1ccccc1)N1CCN(CCc2ccccn2)CC1`, the “activation” value was 14.3% (inactive).
On the same count and under the same terms, to `Cc1ccnc(NS(=O)(=O)c2ccc(NC(=O)Cc3c(F)cccc3Cl)cc2)n1` belongs 17.9% (inactive); to `CN1N=C(C(C)(C)C)CC1=O`, 1.04% (inactive); to `COc1cc(/C=C2\SC(=S)N(NS(=O)(=O)c3ccc(C)cc3)C2=O)ccc1O`, -8.07% (inactive).
Still for that read-out and setting: with `CCOc1ccc(/C(C)=N/NC(=O)C(OC)c2ccccc2)cc1` (stereo not given) the figure was 9.22% (inactive).
Same read-out and setting: with `O=C(/C=C/c1ccc(Cl)cc1)Nc1nccs1` the figure was -5.87% (inactive).
As to `Cc1ccc(Cl)cc1NC(=O)c1ccccc1OCC(=O)Nc1ccc(Cl)cc1`, the “activation” value was -7.33% (inactive).
For the compound `CCNC(=O)COc1ccc(/C=C2\COc3ccccc3C2=O)cc1OC`, the “activation” value is -3.21% (inactive).
In the case of `CCOC(=O)c1c(C)nc2sc(C(N)=O)c(N)c2c1-c1ccccc1`, the “activation” value was -3.33% (inactive).
On the same count and under the same terms, with `O=C(O)c1ccccc1NS(=O)(=O)c1ccc(N/N=C/c2ccc(O)c(O)c2)c([N+](=O)[O-])c1` the figure was -17.5% (inactive).
Same read-out and setting: with `Cc1ccc(NC(=O)c2ccc(Cl)c(S(=O)(=O)N3CCc4ccccc43)c2)nc1` the figure was 17.3% (inactive).
With `COc1ccc(-c2onc3ccc(C(C)=O)cc23)cc1`, the Potency was 79.4 µM (active).
In the case of `COC(=O)c1cc2sccc2n1Cc1c(C)cc(C)cc1C`, the “activation” value was 19.6% (inactive).
Still for that read-out and setting: with `CCOc1ccc(N2CC(c3nc4ccccc4n3Cc3cccc(Cl)c3)CC2=O)cc1` (stereo not given) the figure was 11.7% (inactive); with `Cc1cc(-c2ccc(Br)s2)nc(-n2cccc2)n1`, 9.01% (inactive).
Still for that read-out and setting: to `O=C(Nc1cccc(Cl)c1)N(Cc1nc2ccccc2c(=O)[nH]1)Cc1cccs1` belongs 4.12% (inactive).
As for `C/C(=N\N1C(=O)c2ccccc2NC1c1ccco1)c1ccccc1O` (stereo not given), the “activation” value was 19.7% (inactive).
On to `CCc1nnc(NS(=O)(=O)c2ccc(Nc3ccc([N+](=O)[O-])c4nonc34)cc2)s1`, for which the “activation” value was -8.51% (inactive).
Still for that read-out and setting: with `CCOC(=O)c1ccccc1-c1csc(NS(=O)(=O)c2ccc(Cl)cc2)n1` the figure was -4.98% (inactive); with `CC(OC(=O)CCN1C(=O)C2CC=CCC2C1=O)C(=O)Nc1cccc(C#N)c1` (stereo not given), 2.28% (inactive); with `CC(C)c1ccc(NS(=O)(=O)c2cn(C)c(=O)n(C)c2=O)cc1`, 18.7% (inactive).
For `CN(C)c1nc(Oc2ccc(=O)[nH]n2)nc(N2CCOCC2)n1`, the “activation” value was 5.2% (inactive).
Same read-out and setting: to `Cc1ccc(NC(=O)c2ccc(Cl)cc2Cl)c(C(=O)c2ccccc2)c1` belongs 17.9% (inactive).
Still for that read-out and setting: with `CC(C)(CNC(=O)Cc1ccc(NS(=O)(=O)c2cccc(C(F)(F)F)c2)cc1)N1CCOCC1` the figure was 2.17% (inactive); with `C#CCOCCOCCOCCNc1nc(N2CCN(C(=O)[C@H](Cc3cc4ccccc4[nH]3)n3cc([C@@H](N)Cc4ccc(O)cc4)nn3)CC2)nc(N2CCN(C(=O)[C@H](Cc3cc4ccccc4[nH]3)n3cc([C@@H](N)CC(C)C)nn3)CC2)n1`, -1.59% (inactive); with `O=c1[nH]c([N+](=O)[O-])nn1C(c1ccccc1)c1ccccc1`, 5.16% (inactive).
Same read-out and setting: with `COc1cc(CNn2cnnc2)ccc1OCC(=O)NC(C)(C)C` the figure was -0.0359% (inactive); with `CC(=O)Nc1ccc(NS(=O)(=O)c2cn(C)c(=O)n(C)c2=O)cc1`, 7.39% (inactive).
`CCc1noc(C)c1C(=O)N1CCCSC1=Nc1ccccc1C(C)C`: the “activation” value was 13.9% (inactive).
With `COc1cccc(C(=O)C2=NN(C(C)=O)CC2c2ccco2)c1` (stereo not given), the “activation” value was 10.9% (inactive).
Still for that read-out and setting: with `COC(=O)c1c(SC)nc2ccccc2c1OCc1ccc(Br)cc1` the figure was 15.9% (inactive).
On the same count and under the same terms, to `CC(=Cc1ccccc1)C=C1SC(=S)N(CCCC(=O)Nc2ccc(C(=O)O)c(O)c2)C1=O` belongs -4.28% (inactive).
Still for that read-out and setting: to `CC(C)CC1C(=O)N(Cc2cn(CCC3OCCO3)nn2)CCS(=O)(=O)N1Cc1ccc(-c2ccc(F)cc2)cc1` (stereo not given) belongs 1.21% (inactive); to `CCc1cc2c(-c3ccccc3)cc(=O)oc2cc1OCC(=O)NCC1CCC(C(=O)O)CC1` (stereo not given), 1.07% (inactive); to `Cc1ccc(N2C(=O)c3ccccc3C2C(=O)c2ccc(O)cc2O)cc1` (stereo not given), 1.88% (inactive).
Take `CCc1ccc(NC(=O)CSc2nnc(Cc3cccn3C)n2-c2ccc(OC)cc2)cc1`: the “activation” value is 16.7% (inactive).
Same read-out and setting: to `CCc1ccc2c(c1)C(NC(C)=O)C(=O)N2CCN1CCOCC1` (stereo not given) belongs 15.9% (inactive); to `NC(=O)COC(=O)c1ccc(Cl)c(S(=O)(=O)N(Cc2ccccc2)c2ccc(Cl)cc2)c1`, 13.7% (inactive); to `COc1ccc(-c2nn(-c3ccccc3)cc2/C=N/n2cnnc2)cc1OC`, 12.9% (inactive).
The same measure, in the same setting: with `C=CCOc1ccc(/C=C2\SC(=S)N(C(C(=O)O)c3ccccc3)C2=O)cc1` (stereo not given) the figure was -15.1% (inactive).
